Here are results for six compounds from ChEMBL document CHEMBL1961873, “Compounds: GSK PKIS; Assays: Nanosyn kinase panel” (2012).

Usually inhibition stands for the change of the read-out against control, counted positive when it falls.

The target in experiment [1] is High affinity nerve growth factor receptor (Homo sapiens) (UniProt P04629). The note with it: at 1 µM.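 Also: each value is the mean percent inhibition of TRKA.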
The target in experiment [2] is BDNF/NT-3 growth factors receptor (Homo sapiens) (UniProt Q16620). The note with it: at 0.1 µM.
For experiment [3] the target is unchanged. The note with it: at 1 µM.
The target of experiment [4] is NT-3 growth factor receptor (Homo sapiens) (UniProt Q16288). The note with it: at 0.1 µM.
Experiment [5] has the same target. The note with it: at 1 µM.
The target in experiment [6] is T1, Tyrosine-protein kinase TXK (Homo sapiens) (UniProt P42681).
T1 sequence (whole entry): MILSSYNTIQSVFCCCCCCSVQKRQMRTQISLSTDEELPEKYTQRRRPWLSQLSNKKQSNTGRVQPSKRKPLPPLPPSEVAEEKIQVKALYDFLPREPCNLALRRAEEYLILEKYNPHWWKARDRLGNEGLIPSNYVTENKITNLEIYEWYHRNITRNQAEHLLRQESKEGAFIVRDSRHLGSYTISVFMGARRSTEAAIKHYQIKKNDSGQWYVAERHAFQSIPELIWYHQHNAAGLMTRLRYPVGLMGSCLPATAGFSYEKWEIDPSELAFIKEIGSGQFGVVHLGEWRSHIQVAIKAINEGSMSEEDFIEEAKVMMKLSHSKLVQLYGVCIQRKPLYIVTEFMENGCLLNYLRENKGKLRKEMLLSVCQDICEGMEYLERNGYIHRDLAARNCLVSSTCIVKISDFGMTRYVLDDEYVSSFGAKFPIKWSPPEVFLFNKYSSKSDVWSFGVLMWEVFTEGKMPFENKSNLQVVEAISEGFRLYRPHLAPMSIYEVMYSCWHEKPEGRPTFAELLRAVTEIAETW
The note with it: at 0.1 µM.

Experiment [7] deals with T1, Tyrosine-protein kinase TXK (Homo sapiens). The conditions noted are these: at 1 µM.
Experiment [8] has as its target Non-receptor tyrosine-protein kinase TYK2 (Homo sapiens) (UniProt P29597). The note with it: at 0.1 µM.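 Also: each value is a mean of the inhibition readings.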
The target in experiment [9] is T2, Dual specificity protein kinase TTK (Homo sapiens) (UniProt P33981).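 Also: reported figures are mean TTK inhibition at 1 µM.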
T2 sequence (whole entry): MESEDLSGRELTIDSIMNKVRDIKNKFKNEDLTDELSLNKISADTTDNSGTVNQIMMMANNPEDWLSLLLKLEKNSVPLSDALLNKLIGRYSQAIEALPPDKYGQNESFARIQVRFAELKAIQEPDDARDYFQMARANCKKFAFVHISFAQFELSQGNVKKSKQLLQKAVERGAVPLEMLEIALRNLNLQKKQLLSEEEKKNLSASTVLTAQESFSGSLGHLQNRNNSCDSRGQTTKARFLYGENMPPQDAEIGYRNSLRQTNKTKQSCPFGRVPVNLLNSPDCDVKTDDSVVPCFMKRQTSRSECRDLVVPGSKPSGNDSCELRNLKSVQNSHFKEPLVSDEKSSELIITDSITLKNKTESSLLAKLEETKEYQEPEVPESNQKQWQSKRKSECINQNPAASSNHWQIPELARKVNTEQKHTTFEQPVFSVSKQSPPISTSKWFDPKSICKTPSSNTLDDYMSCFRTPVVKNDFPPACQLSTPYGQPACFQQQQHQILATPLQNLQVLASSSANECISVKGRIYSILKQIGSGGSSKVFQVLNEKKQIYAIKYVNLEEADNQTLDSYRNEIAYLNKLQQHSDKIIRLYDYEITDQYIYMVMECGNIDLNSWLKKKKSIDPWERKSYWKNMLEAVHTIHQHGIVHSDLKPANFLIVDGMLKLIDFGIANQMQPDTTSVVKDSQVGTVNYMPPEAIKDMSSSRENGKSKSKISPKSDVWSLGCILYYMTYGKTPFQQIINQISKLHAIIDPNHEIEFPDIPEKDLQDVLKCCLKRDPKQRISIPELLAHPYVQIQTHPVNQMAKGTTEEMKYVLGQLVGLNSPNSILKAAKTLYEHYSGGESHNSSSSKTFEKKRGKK
The conditions noted are these: at 1 µM.

In experiment [10] the target is T3, Aurora kinase A (Homo sapiens) (UniProt O14965).
T3 sequence (whole entry): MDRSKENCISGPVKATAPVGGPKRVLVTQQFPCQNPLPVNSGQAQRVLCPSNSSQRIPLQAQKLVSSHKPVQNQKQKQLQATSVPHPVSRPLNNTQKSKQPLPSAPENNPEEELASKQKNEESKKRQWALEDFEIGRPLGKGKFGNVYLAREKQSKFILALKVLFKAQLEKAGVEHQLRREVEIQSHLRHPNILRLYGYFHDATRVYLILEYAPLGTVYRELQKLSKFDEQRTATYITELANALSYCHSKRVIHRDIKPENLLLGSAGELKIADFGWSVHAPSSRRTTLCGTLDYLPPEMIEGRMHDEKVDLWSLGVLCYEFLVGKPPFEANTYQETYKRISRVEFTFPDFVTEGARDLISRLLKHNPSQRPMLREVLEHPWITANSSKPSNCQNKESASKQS
The note with it: at 0.1 µM.

Experiment [11] has as its target T3, Aurora kinase A (Homo sapiens). The note with it: at 1 µM.
In experiment [12] the target is Aurora kinase B (Homo sapiens) (UniProt Q96GD4). The conditions noted are these: at 0.1 µM.
For experiment [13] the target is unchanged. The note with it: at 1 µM.
Experiment [14] concerns the target T4, Aurora kinase C (Homo sapiens) (UniProt Q9UQB9).
T4 sequence (whole entry): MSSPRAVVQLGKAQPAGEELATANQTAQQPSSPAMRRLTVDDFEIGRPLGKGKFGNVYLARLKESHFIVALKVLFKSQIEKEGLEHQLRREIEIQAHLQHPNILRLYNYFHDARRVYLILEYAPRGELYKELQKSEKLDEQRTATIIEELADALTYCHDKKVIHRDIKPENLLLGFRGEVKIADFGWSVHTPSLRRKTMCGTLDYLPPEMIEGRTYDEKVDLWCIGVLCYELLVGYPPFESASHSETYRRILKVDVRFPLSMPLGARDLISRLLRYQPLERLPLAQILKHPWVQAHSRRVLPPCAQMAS
The conditions noted are these: at 0.1 µM.

The target of experiment [15] is T4, Aurora kinase C (Homo sapiens). The note with it: at 1 µM.
In experiment [16] the target is Serine/threonine-protein kinase 10 (Homo sapiens) (UniProt O94804). The note with it: at 0.1 µM.
Experiment [17] has the same target. The note with it: at 1 µM.
Experiment [18] deals with T5, Mitogen-activated protein kinase kinase kinase kinase 2 (Homo sapiens) (UniProt Q12851).
T5 sequence (whole entry): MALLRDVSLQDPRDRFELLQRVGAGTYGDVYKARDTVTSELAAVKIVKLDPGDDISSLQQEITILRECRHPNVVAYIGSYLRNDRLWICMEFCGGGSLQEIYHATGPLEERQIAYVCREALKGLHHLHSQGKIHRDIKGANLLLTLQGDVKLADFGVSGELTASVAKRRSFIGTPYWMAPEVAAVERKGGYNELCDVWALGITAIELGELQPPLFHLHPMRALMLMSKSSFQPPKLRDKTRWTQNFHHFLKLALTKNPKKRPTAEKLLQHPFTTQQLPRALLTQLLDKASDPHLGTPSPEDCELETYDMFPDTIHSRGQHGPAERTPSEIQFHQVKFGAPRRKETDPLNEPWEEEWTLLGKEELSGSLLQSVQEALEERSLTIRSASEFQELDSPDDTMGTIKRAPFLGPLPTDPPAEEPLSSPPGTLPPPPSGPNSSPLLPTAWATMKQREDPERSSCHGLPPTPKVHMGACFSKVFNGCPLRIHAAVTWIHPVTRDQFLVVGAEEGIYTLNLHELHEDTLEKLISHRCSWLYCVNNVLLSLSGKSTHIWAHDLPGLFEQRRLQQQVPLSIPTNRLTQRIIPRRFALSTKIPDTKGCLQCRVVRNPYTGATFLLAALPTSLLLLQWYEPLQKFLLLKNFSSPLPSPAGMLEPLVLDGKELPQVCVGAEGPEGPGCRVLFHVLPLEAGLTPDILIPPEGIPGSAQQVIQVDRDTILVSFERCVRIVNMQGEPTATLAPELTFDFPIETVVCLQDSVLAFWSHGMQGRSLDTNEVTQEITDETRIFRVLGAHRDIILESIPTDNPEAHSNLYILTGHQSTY
The note with it: at 0.1 µM.

The target in experiment [19] is T5, Mitogen-activated protein kinase kinase kinase kinase 2 (Homo sapiens). The note with it: at 1 µM.
For experiment [20], the target named is Mitogen-activated protein kinase kinase kinase kinase 4 (Homo sapiens) (UniProt O95819). The note with it: at 0.1 µM.
Mitogen-activated protein kinase kinase kinase kinase 4 (Homo sapiens), sequence (O95819 2-1239 limits assumed): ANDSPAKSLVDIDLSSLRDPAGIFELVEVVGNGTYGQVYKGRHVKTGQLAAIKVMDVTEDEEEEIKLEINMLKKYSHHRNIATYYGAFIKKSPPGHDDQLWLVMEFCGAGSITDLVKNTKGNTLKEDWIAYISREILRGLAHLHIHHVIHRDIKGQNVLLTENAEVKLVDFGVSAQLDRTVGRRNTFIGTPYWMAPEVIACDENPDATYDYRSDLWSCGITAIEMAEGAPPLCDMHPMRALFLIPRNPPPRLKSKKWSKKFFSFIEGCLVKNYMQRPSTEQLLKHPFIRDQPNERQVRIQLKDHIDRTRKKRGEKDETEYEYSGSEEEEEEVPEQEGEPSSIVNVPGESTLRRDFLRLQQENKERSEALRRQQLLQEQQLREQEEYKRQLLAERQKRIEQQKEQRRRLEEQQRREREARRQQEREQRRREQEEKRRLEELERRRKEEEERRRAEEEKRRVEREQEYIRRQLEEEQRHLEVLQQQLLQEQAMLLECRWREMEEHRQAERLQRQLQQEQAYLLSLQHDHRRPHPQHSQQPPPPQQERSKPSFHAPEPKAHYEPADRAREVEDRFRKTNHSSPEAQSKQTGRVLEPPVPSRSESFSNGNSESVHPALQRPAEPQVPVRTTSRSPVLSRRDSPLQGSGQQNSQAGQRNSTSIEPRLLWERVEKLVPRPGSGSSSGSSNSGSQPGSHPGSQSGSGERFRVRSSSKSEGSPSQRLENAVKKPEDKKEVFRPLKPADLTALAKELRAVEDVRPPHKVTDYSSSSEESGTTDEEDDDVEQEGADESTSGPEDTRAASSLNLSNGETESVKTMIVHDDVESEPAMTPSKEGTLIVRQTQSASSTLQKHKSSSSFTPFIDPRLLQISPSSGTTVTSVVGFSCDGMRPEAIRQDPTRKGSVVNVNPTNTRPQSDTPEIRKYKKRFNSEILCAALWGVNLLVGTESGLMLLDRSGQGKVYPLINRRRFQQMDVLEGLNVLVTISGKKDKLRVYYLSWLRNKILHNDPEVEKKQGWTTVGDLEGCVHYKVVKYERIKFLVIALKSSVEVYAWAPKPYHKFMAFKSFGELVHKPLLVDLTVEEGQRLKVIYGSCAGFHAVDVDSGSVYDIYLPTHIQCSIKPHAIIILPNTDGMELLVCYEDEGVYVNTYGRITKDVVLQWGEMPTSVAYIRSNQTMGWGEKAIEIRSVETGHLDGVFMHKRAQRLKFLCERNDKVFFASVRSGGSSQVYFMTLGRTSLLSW

Aurora kinase B (Homo sapiens), sequence (Q96GD4 whole entry): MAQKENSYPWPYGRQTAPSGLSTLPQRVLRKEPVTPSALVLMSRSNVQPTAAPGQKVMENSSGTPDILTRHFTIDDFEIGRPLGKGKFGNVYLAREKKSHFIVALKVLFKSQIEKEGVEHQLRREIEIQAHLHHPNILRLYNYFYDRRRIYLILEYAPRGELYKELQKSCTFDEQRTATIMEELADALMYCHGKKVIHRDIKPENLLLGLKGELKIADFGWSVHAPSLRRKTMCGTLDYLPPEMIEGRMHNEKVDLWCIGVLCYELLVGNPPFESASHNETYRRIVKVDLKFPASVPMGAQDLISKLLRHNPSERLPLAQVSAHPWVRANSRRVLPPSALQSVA
BDNF/NT-3 growth factors receptor (Homo sapiens), sequence (Q16620 32-822 limits assumed): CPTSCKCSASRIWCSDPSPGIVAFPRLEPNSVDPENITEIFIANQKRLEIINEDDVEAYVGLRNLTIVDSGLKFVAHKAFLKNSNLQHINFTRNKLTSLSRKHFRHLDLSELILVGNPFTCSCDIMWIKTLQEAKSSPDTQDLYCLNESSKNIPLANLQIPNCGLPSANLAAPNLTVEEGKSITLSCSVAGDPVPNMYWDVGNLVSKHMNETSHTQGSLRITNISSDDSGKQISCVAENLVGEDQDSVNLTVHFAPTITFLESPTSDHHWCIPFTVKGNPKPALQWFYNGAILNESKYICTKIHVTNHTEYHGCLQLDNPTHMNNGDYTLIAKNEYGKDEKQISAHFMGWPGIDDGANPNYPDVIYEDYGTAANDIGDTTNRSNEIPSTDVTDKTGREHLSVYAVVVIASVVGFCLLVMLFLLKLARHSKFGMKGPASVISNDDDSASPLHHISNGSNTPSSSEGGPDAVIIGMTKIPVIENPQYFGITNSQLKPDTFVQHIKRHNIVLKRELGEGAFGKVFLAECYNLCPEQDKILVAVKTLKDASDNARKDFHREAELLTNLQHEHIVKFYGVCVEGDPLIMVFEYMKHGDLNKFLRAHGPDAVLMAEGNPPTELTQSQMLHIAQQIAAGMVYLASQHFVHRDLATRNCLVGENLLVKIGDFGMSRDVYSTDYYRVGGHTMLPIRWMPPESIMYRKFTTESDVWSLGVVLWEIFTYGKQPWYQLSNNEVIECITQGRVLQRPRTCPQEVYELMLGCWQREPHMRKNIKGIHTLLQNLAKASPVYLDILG
High affinity nerve growth factor receptor (Homo sapiens), sequence (P04629 33-796 limits assumed): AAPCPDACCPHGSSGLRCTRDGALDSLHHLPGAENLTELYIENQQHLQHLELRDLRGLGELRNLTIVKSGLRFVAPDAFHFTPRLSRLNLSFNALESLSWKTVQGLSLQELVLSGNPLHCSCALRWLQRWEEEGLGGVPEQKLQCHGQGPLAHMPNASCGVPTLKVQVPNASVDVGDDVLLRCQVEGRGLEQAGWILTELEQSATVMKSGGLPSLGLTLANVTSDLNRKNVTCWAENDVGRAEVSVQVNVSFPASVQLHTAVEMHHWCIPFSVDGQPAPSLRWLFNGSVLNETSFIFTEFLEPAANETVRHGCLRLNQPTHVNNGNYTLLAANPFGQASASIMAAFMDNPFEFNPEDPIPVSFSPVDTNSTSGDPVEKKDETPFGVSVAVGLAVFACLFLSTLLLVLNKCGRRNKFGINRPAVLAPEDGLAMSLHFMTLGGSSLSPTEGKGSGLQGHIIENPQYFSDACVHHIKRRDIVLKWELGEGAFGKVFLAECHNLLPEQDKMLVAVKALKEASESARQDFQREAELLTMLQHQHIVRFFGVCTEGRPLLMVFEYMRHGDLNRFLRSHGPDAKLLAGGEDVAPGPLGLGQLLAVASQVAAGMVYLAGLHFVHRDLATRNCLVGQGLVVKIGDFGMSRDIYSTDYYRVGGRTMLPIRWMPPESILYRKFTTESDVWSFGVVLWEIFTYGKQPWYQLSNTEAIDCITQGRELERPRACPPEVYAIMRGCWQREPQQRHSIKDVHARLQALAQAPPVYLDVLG
Serine/threonine-protein kinase 10 (Homo sapiens), sequence (O94804 whole entry, looked up): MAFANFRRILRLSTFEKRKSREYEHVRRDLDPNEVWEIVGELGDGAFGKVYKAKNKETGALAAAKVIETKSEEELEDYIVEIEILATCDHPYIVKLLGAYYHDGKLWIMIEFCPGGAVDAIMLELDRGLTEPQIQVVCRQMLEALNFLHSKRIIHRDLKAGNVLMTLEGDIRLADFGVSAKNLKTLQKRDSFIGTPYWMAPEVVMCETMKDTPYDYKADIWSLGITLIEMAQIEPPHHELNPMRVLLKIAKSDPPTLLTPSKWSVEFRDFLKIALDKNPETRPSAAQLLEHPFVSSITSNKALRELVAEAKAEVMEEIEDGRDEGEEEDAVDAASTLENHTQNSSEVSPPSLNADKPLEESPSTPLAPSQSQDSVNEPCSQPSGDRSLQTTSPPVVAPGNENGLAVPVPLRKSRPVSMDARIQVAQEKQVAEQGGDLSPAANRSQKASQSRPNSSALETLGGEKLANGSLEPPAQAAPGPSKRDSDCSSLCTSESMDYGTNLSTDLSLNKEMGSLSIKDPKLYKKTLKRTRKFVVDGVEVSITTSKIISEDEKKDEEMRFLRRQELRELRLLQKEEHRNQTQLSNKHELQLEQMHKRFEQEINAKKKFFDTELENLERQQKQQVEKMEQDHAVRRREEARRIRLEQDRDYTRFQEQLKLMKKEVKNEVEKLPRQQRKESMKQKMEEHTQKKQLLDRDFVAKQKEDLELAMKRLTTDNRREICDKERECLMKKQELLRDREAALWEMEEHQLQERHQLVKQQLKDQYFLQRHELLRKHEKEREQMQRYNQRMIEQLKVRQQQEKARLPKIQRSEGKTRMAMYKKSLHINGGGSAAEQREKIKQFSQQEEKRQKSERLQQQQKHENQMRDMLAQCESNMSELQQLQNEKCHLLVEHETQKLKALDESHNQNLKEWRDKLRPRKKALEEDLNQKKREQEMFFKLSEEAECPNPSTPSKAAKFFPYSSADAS
NT-3 growth factor receptor (Homo sapiens), sequence (Q16288 32-839 limits assumed): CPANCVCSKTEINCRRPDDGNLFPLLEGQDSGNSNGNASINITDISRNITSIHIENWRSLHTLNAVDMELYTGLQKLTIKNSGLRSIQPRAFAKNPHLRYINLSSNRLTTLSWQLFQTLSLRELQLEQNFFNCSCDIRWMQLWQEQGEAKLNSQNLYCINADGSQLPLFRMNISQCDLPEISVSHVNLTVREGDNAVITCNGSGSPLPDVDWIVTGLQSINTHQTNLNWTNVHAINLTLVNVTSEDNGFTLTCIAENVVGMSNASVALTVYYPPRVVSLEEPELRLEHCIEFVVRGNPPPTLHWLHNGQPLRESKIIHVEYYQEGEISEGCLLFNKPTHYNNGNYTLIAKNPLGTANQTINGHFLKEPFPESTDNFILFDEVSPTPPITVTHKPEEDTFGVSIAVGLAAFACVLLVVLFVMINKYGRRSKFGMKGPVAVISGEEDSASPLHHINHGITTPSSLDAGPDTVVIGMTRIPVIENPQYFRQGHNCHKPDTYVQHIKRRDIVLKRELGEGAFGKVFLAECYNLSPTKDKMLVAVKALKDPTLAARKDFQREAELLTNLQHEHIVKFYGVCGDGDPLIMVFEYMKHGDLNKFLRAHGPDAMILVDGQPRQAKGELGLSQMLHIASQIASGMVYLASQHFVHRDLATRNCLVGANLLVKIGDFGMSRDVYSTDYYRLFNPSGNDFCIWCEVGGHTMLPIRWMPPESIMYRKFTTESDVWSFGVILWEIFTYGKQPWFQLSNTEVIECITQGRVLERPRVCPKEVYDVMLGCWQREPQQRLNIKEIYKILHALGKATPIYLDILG

On to `CS(=O)(=O)CCNCc1coc(-c2ccc3ncnc(Nc4ccc(OCc5ccccc5)cc4)c3c2)c1`, for which the inhibition in [1] came out at 4.8%; in [2] it was 2%; in experiment [3] it was 4.13%; in experiment [4], 2.96%; in [5], 4.88%; in [6], 4.16%. Also, the inhibition is 3.86% in [7]; 1.95% in [8]; 2.54% in experiment [9]; 2.4% in experiment [10]; 4.78% in experiment [11]; 1.47% in [12]. In addition, the inhibition in experiment [13] came to 9.78%; in [14], 1.46%; in [15], 8.58%; in experiment [16] it was 8.03%; in experiment [17], 6.21%; in experiment [18], 0.9%. The inhibition came out at 3.83% in experiment [19] and 3.41% in experiment [20].

`CC(C)(CO)CNC(=O)c1ccc2c(c1)/C(=N/Nc1ccc(S(N)(=O)=O)cc1)C(=O)N2`: the inhibition was 15.6% in experiment [1]; 3.35% in [2]; 31.2% in experiment [3]; 6.89% in [4]; 41.5% in experiment [5]; -0.15% in [6]. Further, the inhibition was 3.21% in experiment [7]; -1.38% in [8]; 79.2% in [9]; 11.9% in experiment [10]; 56.2% in experiment [11]; 0.26% in [12]. Further, the inhibition in experiment [13] is 21%; in experiment [14], 3.09%; in experiment [15], 43%; in experiment [16], -1.79%; in [17], 4.55%; in experiment [18], 0.92%. The inhibition in experiment [19] turned out to be 3.15%; in experiment [20], 0.68%.

On to `NS(=O)(=O)c1ccc(Nc2ncc(-c3ccccc3)o2)cc1`, for which the inhibition stood at 8.51% in experiment [1]; 5.29% in experiment [2]; 15.4% in experiment [3]; 3.31% in [4]; 16.7% in experiment [5]; 4.63% in experiment [6]. The inhibition is 5.69% in [7]; -1.15% in [8]; 13.2% in [9]; 8.3% in experiment [10]; 67.2% in [11]; 5.18% in experiment [12]. The inhibition in [13] came to 24.7%; in [14], 6.57%; in experiment [15] it was 54.5%; in experiment [16] it was 5.53%; in experiment [17], 11.7%; in [18], 1.1%. Moreover, the inhibition in experiment [19] was 8.73%; in experiment [20], 12.4%.

Turning to `Clc1ccc(-c2nn3ncccc3c2-c2ccnc(Nc3ccccc3)n2)cc1`, the inhibition amounted to 6% in experiment [1]; 2.34% in experiment [2]; 3.72% in experiment [3]; 1.69% in experiment [4]; 2.21% in experiment [5]; 3.54% in [6]. In addition, the inhibition is 14.9% in [7]; 0.28% in [8]; 4.5% in [9]; 0.9% in [10]; 25.5% in [11]; 3.6% in experiment [12]. Further, the inhibition stood at 20.2% in [13]; 1.35% in experiment [14]; 36.1% in experiment [15]; 4.2% in [16]; 40.8% in [17]; 1.09% in experiment [18]. The figures for the inhibition in experiment [19] and in [20] were 5.08% and 5.07%, respectively.

Turning to `CCn1c(-c2nonc2N)nc2c(C#CC(C)(C)O)ncc(OC3CCNCC3)c21`, the inhibition was 3.24% in [1]; 1.42% in experiment [2]; 1.02% in [3]; 2.31% in experiment [4]; -0.14% in experiment [5]; 6.03% in experiment [6]. Moreover, the inhibition in experiment [7] is 3.86%; in [8], 0.42%; in experiment [9] it was 7.59%; in experiment [10] it was 4.24%; in [11] it was 0.96%; in experiment [12], 2.65%. For the same compound, the inhibition came out at 1.85% in experiment [13]; 1.48% in experiment [14]; 3.1% in experiment [15]; 3.27% in [16]; 11.2% in experiment [17]; 2.3% in experiment [18]. Moreover, the inhibition in [19] is 3.12%; in [20], 2.72%.

For `Nc1nc(-c2cccc(Cl)c2)c(-c2ccc3ncccc3n2)s1`, the inhibition is -0.34% in [1]; 2.86% in experiment [2]; 7.16% in experiment [3]; 2.95% in experiment [4]; 5.02% in experiment [5]; 4.04% in experiment [6]. The inhibition was 4.05% in experiment [7]; -3.11% in experiment [8]; -0.66% in experiment [9]; 2.19% in experiment [10]; 4.83% in [11]; 3.18% in [12]. Besides, the inhibition is 5.58% in experiment [13]; 1.1% in [14]; -2.15% in [15]; 8.2% in experiment [16]; 14.4% in experiment [17]; 1.48% in experiment [18]. The figures for the inhibition in [19] and in [20] were 3.7% and 12.6%, respectively.
